Rows were chosen to be rich in hits. Some 5.7% of all compounds tested hit in one or more screens of this group.
Myeloid diff MLP: promotes myeloid progenitor differentiation; 360,000 tested, 1% active; calls only at 10 µM; ER-HoxA9 myeloid progenitors, lysozyme-GFP differentiation, flow cytometry;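 active means normalized GFP-positive differentiation at or above the plate's own cutoff, the solvent-only control mean plus 3 SD; inconclusive means no clear call, values can overlap the other calls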;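 further: cells exposed to compound for four days before flow analysis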
GRIN3A LBD mod: NR3A (human) ligand-binding domain modulation. NR3A LBD differential scanning fluorimetry, Tm shift; 0% = protein alone, 100% = glycine-bound protein. Tm shift relative to glycine control, % at 25 µM. 340,000 tested, 2.5% active;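 active means melting temperature shift of at least 10% of the positive control shift, at one fixed dose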
MPTP block: permeability transition pore inhibition | isolated mouse mitochondria, Ca2+ swelling absorbance, 30 min | inhibition, % at 10 µM | 360,000 tested, 1.4% active | AID 602449;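 active means inhibition of 50% or more, scaled per plate between neutral and stimulator controls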;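 further: 0% = DMSO wells given calcium and 100% = 1 mM EGTA wells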
FAS-TE inh: FAS thioesterase (human) inhibition. recombinant FAS-TE, OMFH fluorogenic substrate, fluorescence endpoint. inhibition, % at 15 µM. 360,000 tested, 0.67% active;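 active means compounds whose normalised, plate-corrected inhibition of enzyme fluorescence in the single-dose primary screen is 50% or more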;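 further: 0% = DMSO with enzyme and 100% = substrate without enzyme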
rCAG RNA binder: binds r(CAG) RNA repeats; AID 651821; inhibition, % at 3 µM; r(CAG) RNA repeat, TO-PRO-1 dye displacement fluorescence; 370,000 tested, 1.3% active;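 active means inhibition above the plate cutoff, the mean of all test compounds on that plate plus 3 SD, cut at about 35% in these data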;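 further: 0% = DMSO alone and 100% = 100 µM mitoxantrone as full dye displacement; higher means more dye released from RNA so lower well fluorescence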
Active calls of the source: *; i = inactive; ? = inconclusive; . = not tested or not shown; + = active, no number.

SMILES	Myeloid diff MLP	GRIN3A LBD mod	MPTP block	FAS-TE inh	rCAG RNA binder
O=C1/C(=C/c2ccncc2)SC(=S)N1Cc1ccccc1	i	21.2*	44.1	8.1	4.7
Cc1cccc(CN2[C@H](COC(=O)Nc3ccccc3)C=CS2(=O)=O)c1	i	.	0.3	0.6	0.5
Cc1ccc(C(=O)Nc2ccc(S(=O)(=O)NCc3ccco3)cc2)cc1	i	-1.4	-1.2	-4.5	15.6
COc1c(CC=C(C)C)cc(C2CC(=O)c3c(O)cc(O)cc3O2)cc1CC=C(C)C (stereo not given)	i	30.1*	24.8	23.4	32.0
O=C(Nc1ccccc1)N1CC=C(c2ccc(F)cc2)CC1	i	21.4*	-0.2	1.0	0.8
CCOC(=O)c1ccc(NC(=O)NNS(=O)(=O)c2cc(OC)ccc2OC)cc1	i	1.6	-0.8	-3.5	4.0
CC(SCc1ccccc1)C(=O)Nc1ccc(F)cc1 (stereo not given)	i	1.4	1.1	4.9	6.2
O=C(COc1ccc(F)cc1Br)Nc1ccccc1N1CCCC1	i	.	-1.4	21.7	1.0
COc1oc(C(=O)NC2CCCCC2)c(-c2ccc(Cl)cc2)c1S(=O)(=O)c1ccccc1	.	-3.7	-0.7	21.7	4.3
Cc1ccc(NC(=S)Nc2cc(-c3ccccc3)[nH]n2)cc1Cl	i	23.8*	26.4	3.8	10.9
CCN(Cc1cc(OC)c(OC)c(OC)c1)S(=O)(=O)c1ccccc1Br	.	.	.	.	1.8
CCCCCCCCN1C(=O)[C@@H](CC(=O)NCC2CCCCC2)C[C@@]2(C(=O)OC)C1=C[C@H](C(C)(C)C)O[C@@H]2C	.	.	.	.	1.2
CCOc1ccccc1-c1nc2c(s1)CCc1onc(-c3ccc(OC)cc3)c1-2	i	16.8*	1.1	25.6	4.0
CCCCc1ccc(NC(=O)C(C)CC)cc1 (stereo not given)	i	0.0	-1.5	6.3	-5.8
O=[N+]([O-])c1ccc(-[n+]2ccc3ccccc3c2)c([N+](=O)[O-])c1	+	0.8	-2.1	-1.8	4.5
CC(=O)c1c(C)[nH]c2ccccc2c1=O	i	-0.3	0.5	-7.0	-0.3
O=S1(=O)CC(N2CC=CC2)CN1Cc1cn(Cc2cccc(C(F)(F)F)c2)nn1 (stereo not given)	i	.	-0.5	-8.3	-0.4
S=c1[nH]nc(-c2cc(-c3ccccc3)n[nH]2)n1/N=C/C(Br)=C/c1ccccc1	.	16.9*	5.7	19.3	33.3
CC(=O)Nc1ccc(S(=O)(=O)NNC(=S)NCc2ccco2)cc1	+	1.5	-0.1	-6.8	-3.0
COc1cccc(NC(=O)CN(C)C(=O)c2ccc(NC(=O)CC3SC(N4CCCC4)=NC3=O)cc2)c1 (stereo not given)	i	10.6*	-2.9	-7.9	3.8
COc1cc(/C=N/NC(=O)c2ccc(NS(=O)(=O)c3cccs3)cc2)cc(OC)c1O	i	-1.3	1.1	-3.7	7.6
CC(=O)c1cn(N2CCCCC2)c(=O)[nH]c1=O	i	-2.4	-0.6	-0.5	0.7
COc1cc2ccc(C(C)=NNC(N)=S)cc2cc1OC	+	.	-0.2	-4.2	5.9
CCOC(=O)c1ccc(S(=O)(=O)N2CCC(C(=O)O)CC2)cc1	+	-0.3	1.6	-6.2	1.5
Cc1nc2cc(C(=O)O)ccc2n1-c1ccc(F)cc1F	i	15.5*	3.2	-8.1	3.5
SMILES	Myeloid diff MLP	GRIN3A LBD mod	MPTP block	FAS-TE inh	rCAG RNA binder
COC(=O)[C@]12C[C@H](CC(=O)NCc3cccc(C(F)(F)F)c3)C(=O)N(Cc3ccco3)C1=C[C@H](COCc1ccccc1)O[C@@H]2C	.	.	.	.	1.0
CN(C(=O)c1ccc(Br)o1)C1CCS(=O)(=O)C1 (stereo not given)	i	-1.6	1.6	-4.9	-0.5
CCCCCCn1cc(CN2CC=CS2(=O)=O)nn1	.	.	.	.	-1.1
Cc1cc(C)n(-c2ccc(C(=O)Nc3cccc([N+](=O)[O-])c3)cc2)n1	i	18.6*	1.7	25.7	-1.2
CC(=O)Nc1ccc(NC(=O)c2ccc(COc3ccccc3)cc2)cc1	i	10.4*	0.2	-6.3	1.7
COc1cccc(C(=O)COc2ccc3ccc(=O)oc3c2)c1	i	15.7*	0.1	13.3	2.3
O=C(CSc1nnc2c(n1)[nH]c1ccc(F)cc12)NCc1ccc(F)cc1	i	10.1*	-1.2	0.8	1.8
Cc1ccccc1C(=O)N/N=C/c1ccc([N+](=O)[O-])s1	i	-5.5	0.9	-5.6	5.5
Cc1ccc2nc(Cl)c3nnnn3c2c1	?	0.7	2.7	26.8	.
COc1ccccc1-n1cnnc1SCC(=O)Nc1nc(C)c(Cl)cc1Cl	i	0.5	0.0	-2.6	-2.4
CC(C)C[C@H]1CN=C(Nc2ccccc2)N1CC1CCC(C(C)(C)C)CC1 (stereo not given in full)	?	-11.5	43.1	-150.3	.
CCc1ccc(NC(=O)CCc2nnc3ccc(N4CCC5(CC4)OCCO5)nn23)cc1	i	10.8*	-1.2	2.3	-8.4
O=S(=O)(c1ccc(Cl)c(NC(=S)Nc2ccccc2N2CCOCC2)c1)N1CCOCC1	i	0.2	1.9	3.8	0.9
CCOC(=O)c1sc(Nc2ccc(Br)cc2)nc1C	i	13.9*	30.4	19.1	9.7
O=c1[nH]nc(Cc2ccc([N+](=O)[O-])cc2)c2ccccc12	i	-0.5	-0.1	4.0	-0.4
CN(CC(=O)Nc1ccccc1Cl)C(=O)COC(=O)c1cc([N+](=O)[O-])ccc1N1CCOCC1	i	-1.1	-0.4	42.3	-1.7
S=c1[nH]nc(C2CCCCC2)n1/N=C/C(Cl)=C\c1ccccc1	+	-11.4	3.0	-1.3	16.2
COc1cccc2cc(C(=O)CS(=O)(=O)c3ccc(C(C)(C)C)cc3)c(=O)oc12	i	-3.0	-0.9	-7.6	38.3*
CN1C(=O)[C@@]2(C3=C(CCCC3=O)OC3=C2C(=O)CC(C)(C)C3)c2ccccc21	.	.	.	.	3.4
CC(C)C1Nc2ccc(C(=O)NC3CCCCC3)cc2NC1=O (stereo not given)	i	-1.8	0.4	-6.2	.
Cc1cc(C(=O)NN=Cc2ccc(-c3ccc(F)cc3)o2)c(C)o1	i	15.5*	1.0	2.7	6.4
CC(C)C[C@@H](CN1CCCC1CN1C(=S)NC[C@@H]1Cc1ccc(O)cc1)N1C[C@H](Cc2ccc(O)cc2)N(CCc2ccccc2)C1=S (stereo not given in full)	i	23.9*	2.3	-81.3	13.7
COc1cccc(CNC(=O)[C@H]2CCCN2C(=O)[C@H]2CCCN2C(=O)c2ccc(C)c(C)c2)c1	.	.	.	.	-0.2
COc1ccc(C)cc1NC(=O)C(NCC1CCCO1)c1ccccc1 (stereo not given)	i	14.8*	-0.1	-6.8	-4.2
COc1ccc(C(=O)Nc2ccc(S(=O)(=O)N3CCOCC3)cc2)cc1[N+](=O)[O-]	i	34.7*	0.4	6.5	3.5
O=C(CCCOC(=O)c1ccc(O)cc1O)c1ccc(Br)cc1	i	10.1*	5.6	18.5	12.3
COC1=CC(=Cc2c(N)n3nc(CC(=O)N4CCCCC4)sc3nc2=O)C=C(OC)C1=O	+	1.2	-1.3	-14.6	24.6
CC1CCCN(c2cccc3c2S(=O)(=O)N([C@H](C)c2ccccc2)C[C@@H](COCc2ccccc2)O3)C1 (stereo not given in full)	.	.	.	.	6.0

Screening results as filed in PubChem.
